# Test results as given in PMC7862700, “An all-to-all approach to the identification of sequence-specific readers for epigenetic DNA modifications on cytosine”.
# What was measured:
# Assay in all cases: DAPPL (digital affinity profiling via proximity ligation, sequencing); 10 mM Tris-HCl pH 7.5, 50 mM NaCl, 1 mM DTT, 4% glycerol, room temperature, 30 min; GST-TFs on glutathione beads, 16-mer random dsDNA library, 0.1% formaldehyde crosslink after washing; high values mean tight binding
# Details in all cases: protein: recombinant; tags: N-terminal GST; dsDNA, one strand shown
# FLI1 = molecular target: T1, FLI1 (Homo sapiens, UniProt Q01543 1-452)
# T1 sequence: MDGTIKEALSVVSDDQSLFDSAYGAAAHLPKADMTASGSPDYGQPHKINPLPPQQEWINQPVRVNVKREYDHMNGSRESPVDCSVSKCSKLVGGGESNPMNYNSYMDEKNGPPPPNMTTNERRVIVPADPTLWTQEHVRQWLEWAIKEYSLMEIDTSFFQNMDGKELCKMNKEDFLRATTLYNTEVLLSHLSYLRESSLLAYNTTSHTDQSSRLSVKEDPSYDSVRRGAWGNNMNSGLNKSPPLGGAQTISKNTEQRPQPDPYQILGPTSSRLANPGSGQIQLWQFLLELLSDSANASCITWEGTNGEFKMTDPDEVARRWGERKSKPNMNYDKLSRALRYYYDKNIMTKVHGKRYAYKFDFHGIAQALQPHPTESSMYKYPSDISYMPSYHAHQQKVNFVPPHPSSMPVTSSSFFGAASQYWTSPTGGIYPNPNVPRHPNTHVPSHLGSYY
# Method in brief: (§1)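 Yeast served to express human transcription factors as GST fusions, which were then captured on glutathione beads and labelled with DNA barcodes. Pooled with a tag-only sample, they were incubated with 200 nmole of a 16-mer random double-stranded DNA library for 30 min at room temperature in Tris/NaCl/DTT/glycerol buffer, washed, crosslinked with 0.1% formaldehyde, ligated by proximity, amplified by PCR and sequenced. Dividing each hexamer's read frequency for a factor by its frequency for the tag-only sample gives the binding signal.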
# ELK1 = molecular target: T2, ELK1 (Homo sapiens, UniProt P19419 1-428)
# T2 sequence: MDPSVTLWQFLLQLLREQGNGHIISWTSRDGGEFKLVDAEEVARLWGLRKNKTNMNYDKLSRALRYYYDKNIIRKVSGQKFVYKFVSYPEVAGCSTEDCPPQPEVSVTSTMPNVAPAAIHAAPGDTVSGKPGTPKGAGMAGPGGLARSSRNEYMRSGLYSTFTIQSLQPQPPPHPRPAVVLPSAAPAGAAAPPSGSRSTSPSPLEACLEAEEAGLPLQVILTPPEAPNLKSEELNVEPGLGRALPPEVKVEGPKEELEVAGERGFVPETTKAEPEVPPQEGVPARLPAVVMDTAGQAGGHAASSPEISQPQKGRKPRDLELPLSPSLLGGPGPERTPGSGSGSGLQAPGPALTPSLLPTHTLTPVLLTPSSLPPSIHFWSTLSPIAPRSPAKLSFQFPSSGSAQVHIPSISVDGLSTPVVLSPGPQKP
# Method in brief: as §1
# GABPA = molecular target: T3, GABPA (Homo sapiens, UniProt Q06546 1-454)
# T3 sequence: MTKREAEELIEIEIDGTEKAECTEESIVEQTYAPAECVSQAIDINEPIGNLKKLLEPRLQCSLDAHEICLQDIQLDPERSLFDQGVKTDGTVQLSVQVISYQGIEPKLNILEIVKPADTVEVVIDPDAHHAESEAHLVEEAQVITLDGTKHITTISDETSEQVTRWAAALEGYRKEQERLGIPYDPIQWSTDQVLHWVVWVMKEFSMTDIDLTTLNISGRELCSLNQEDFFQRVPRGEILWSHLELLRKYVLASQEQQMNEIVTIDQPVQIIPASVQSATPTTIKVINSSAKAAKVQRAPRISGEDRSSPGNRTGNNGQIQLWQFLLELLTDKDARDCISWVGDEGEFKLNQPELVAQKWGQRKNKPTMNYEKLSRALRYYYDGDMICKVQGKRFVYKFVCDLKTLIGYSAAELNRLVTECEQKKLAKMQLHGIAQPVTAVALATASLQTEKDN
# Method in brief: as §1
# ERG = molecular target: T4, ERG (Homo sapiens, UniProt P11308 1-479)
# T4 sequence: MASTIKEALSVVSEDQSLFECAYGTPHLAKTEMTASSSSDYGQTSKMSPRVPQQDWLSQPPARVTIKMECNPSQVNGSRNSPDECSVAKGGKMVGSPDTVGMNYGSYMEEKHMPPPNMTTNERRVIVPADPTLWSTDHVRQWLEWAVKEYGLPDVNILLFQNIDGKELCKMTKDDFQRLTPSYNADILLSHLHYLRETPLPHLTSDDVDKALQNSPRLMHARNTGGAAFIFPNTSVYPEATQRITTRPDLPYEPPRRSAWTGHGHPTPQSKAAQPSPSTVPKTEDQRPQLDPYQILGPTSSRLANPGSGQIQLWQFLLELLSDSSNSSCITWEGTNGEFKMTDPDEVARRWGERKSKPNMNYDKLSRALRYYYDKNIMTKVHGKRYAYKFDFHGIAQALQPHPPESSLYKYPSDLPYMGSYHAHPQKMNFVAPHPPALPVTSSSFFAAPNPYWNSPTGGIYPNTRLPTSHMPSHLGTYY
# Method in brief: as §1
# ELF1 = ELF1 (Homo sapiens, UniProt P32519 1-619)
# Method in brief: as §1
# EHF = molecular target: T5, EHF (Homo sapiens, UniProt Q9NZC4 1-300)
# T5 sequence: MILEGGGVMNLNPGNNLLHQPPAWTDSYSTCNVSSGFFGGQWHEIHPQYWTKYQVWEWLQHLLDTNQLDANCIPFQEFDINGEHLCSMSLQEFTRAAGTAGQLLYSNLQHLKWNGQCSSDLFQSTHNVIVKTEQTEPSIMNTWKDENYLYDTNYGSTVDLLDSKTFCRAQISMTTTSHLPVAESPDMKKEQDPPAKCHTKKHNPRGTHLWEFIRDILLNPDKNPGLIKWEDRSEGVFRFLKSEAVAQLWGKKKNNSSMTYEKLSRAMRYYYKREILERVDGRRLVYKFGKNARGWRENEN
# Method in brief: as §1
# SPI1 = SPI1 (Homo sapiens, UniProt P17947 1-270)
# Method in brief: as §1
# SPIB = SPIB (Homo sapiens, UniProt Q01892 1-262)
# Method in brief: as §1
# ELK3 = molecular target: T6, ELK3 (Homo sapiens, UniProt P41970 1-407)
# T6 sequence: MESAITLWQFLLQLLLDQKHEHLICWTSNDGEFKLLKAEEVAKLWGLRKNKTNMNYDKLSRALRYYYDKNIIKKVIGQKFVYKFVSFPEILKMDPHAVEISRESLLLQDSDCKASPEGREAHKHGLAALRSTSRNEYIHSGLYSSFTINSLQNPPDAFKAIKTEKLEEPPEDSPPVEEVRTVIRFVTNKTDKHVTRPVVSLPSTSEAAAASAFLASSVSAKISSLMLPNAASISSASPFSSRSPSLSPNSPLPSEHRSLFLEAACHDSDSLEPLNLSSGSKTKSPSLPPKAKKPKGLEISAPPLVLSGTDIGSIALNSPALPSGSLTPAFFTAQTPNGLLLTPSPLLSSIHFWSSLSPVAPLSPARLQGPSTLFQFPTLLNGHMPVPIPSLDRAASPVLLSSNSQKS
# Method in brief: as §1
# Chain of ELF1 (P32519 whole entry): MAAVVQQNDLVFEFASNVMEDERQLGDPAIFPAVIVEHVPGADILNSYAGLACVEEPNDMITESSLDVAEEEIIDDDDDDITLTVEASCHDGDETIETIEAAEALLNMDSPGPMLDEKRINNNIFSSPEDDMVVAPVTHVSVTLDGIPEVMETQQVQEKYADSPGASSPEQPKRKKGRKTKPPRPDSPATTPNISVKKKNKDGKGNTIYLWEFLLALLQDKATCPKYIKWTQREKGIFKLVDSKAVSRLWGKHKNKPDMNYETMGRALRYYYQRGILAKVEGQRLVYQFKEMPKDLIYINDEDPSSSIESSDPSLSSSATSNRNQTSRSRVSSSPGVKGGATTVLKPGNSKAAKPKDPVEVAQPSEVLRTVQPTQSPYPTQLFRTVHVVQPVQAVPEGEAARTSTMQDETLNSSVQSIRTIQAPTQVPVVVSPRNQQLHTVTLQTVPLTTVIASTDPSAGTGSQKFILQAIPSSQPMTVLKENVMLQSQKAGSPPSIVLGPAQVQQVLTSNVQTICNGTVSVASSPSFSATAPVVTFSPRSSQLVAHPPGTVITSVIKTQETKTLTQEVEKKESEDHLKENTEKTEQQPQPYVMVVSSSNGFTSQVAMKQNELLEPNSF
# Chain of SPIB (Q01892 whole entry): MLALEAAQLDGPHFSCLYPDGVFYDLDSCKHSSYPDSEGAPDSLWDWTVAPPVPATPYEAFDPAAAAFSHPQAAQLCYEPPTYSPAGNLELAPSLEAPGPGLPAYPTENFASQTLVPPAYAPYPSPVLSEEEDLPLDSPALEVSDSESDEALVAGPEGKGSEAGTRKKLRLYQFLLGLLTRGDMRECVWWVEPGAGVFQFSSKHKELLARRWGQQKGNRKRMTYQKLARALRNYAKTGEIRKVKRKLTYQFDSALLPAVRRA
sequence,measurement,setting,value
AAACCA,binding signal,FLI1,"1.13 fold enrichment (6-mer frequency, TF over GST control)"
same,binding signal,ELK1,"1.11 fold enrichment (6-mer frequency, TF over GST control)"
same,binding signal,GABPA,"1.14 fold enrichment (6-mer frequency, TF over GST control)"
same,binding signal,ERG,"1.19 fold enrichment (6-mer frequency, TF over GST control)"
same,binding signal,ELF1,"1.18 fold enrichment (6-mer frequency, TF over GST control)"
same,binding signal,EHF,"1.17 fold enrichment (6-mer frequency, TF over GST control)"
same,binding signal,SPI1,"1.07 fold enrichment (6-mer frequency, TF over GST control)"
same,binding signal,SPIB,"1.16 fold enrichment (6-mer frequency, TF over GST control)"
same,binding signal,ELK3,"1.18 fold enrichment (6-mer frequency, TF over GST control)"
